Assay results reported in PubChem BioAssay (Tox21).
Records with an inconclusive call do not appear. Calls of active or inactive are those of the source. The call rests on the fitted dose curve; in most records, active means well fitted curve in the direction sought with a large enough effect in the repeat runs; inconclusive means weak or mixed curves; inactive means no such curve, though single readings can be large; an effect the other way counts as inactive or inconclusive.

Experiments:
[1] = Human pregnane X receptor (PXR) small molecule agonists, qHTS cell viability counter screen (AID 1346977); further: nearly all actives have a fitted effect of over 50% in size
Summary of the method: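 In each well, the PXR reporter HepG2 line was checked for viability: CellTiter-Fluor reagent added 23hr post-dosing, fluorescence read after 1hr incubation at 37C.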

[2] = Caspase-3/7 induction in HepG2 cells by small molecules, qHTS assay (AID 1346978); further: nearly all actives have a fitted effect of over 15% in size
Summary of the method: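 Wild-type HepG2 cells (2,000/well) were settled 5 h at 37 C, 5% CO2, then exposed to compounds in DMSO for 17 h. Caspase-3/7 activity was read by luminescence 30 min after adding Caspase-Glo 3/7 reagent at room temperature.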

[3] = Caspase-3/7 induction in CHO-K1 cells by small molecules, qHTS cell viability counter screen (AID 1346979); further: nearly all actives have a fitted effect of over 35% in size
Summary of the method: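 Following a 5hr settling period, CHO-K1 cells at 1,500 per well received DMSO-dissolved compounds. Cell viability was quantified 16hr later by CellTiter-Fluor fluorescence, measured after 1hr with reagent at 37C.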

[4] = Caspase-3/7 induction in CHO-K1 cells by small molecules, qHTS assay (AID 1346980); further: nearly all actives have a fitted effect of over 15% in size
Summary of the method: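 Wild-type cells were seeded at 1,500 per well and settled 5 hr at 37 C, 5% CO2, then exposed to DMSO-dissolved compounds for 17 hr. Caspase-Glo 3/7 reagent was added, and luminescence was read after 30min at room temperature.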

[5] = Caspase-3/7 induction in HepG2 cells by small molecules, qHTS cell viability counter screen (AID 1346981); further: series mostly up to about 92 µM; nearly all actives have a fitted effect of over 30% in size
Summary of the method: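 In this quantitative HTS counter screen, compounds delivered in DMSO were left on unmodified HepG2 cells for 16 hr at 37 C. Viability was then determined fluorometrically with CellTiter-Fluor, in parallel with caspase-3/7 induction in the same wells.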

[6] = biological target: Nuclear receptor subfamily 1 group I member 2 (Homo sapiens) (UniProt O75469); test: Human pregnane X receptor (PXR) small molecule agonists, qHTS assay (AID 1346982); further: nearly all actives have a fitted effect of over 35% in size; further: potency means the concentration at half of the fitted maximal effect
Summary of the method: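 Reporter HepG2 cells expressing PXR-Luc are cultured in charcoal-stripped FBS (5%), treated with compounds for 24 hr at 37 C, and assayed by ONE-Glo luminescence after 30 min at room temperature.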

[7] = biological target: Cytochrome P450 2D6 (Homo sapiens) (UniProt P10635); test: Cytochrome P450 Family 2 Subfamily D Member 6 (CYP2D6) small molecule antagonists: luciferase reporter qHTS assay (AID 1671196); further: nearly all actives have a fitted effect of over 50% in size; further: potency means the concentration at half of the fitted maximal effect
Summary of the method: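 Test chemicals meet CYP2D6 plus proluciferin substrate (10 min, RT); NADPH regenerating solution then drives turnover for 1 h. Detection reagent halts the reaction; luminescence measured after 20 min.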

[8] = biological target: Cytochrome P450 2C19 (Homo sapiens) (UniProt P33261); test: Cytochrome P450 Family 2 Subfamily C Member 19 (CYP2C19) small molecule antagonists: luciferase reporter qHTS assay (AID 1671197); further: nearly all actives have a fitted effect of over 65% in size; further: potency means the concentration at half of the fitted maximal effect
Summary of the method: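 Light output is proportional to CYP2C19 activity: proluciferin substrate is converted to luciferin, then detected by a luciferin detection reagent that also stops the 1 h, 37C NADPH-driven reaction. Ketoconazole serves as positive control.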

[9] = biological target: Cytochrome P450 2C9 (Homo sapiens) (UniProt P11712); test: Cytochrome P450 Family 2 Subfamily C Member 9 (CYP2C9) small molecule antagonists: luciferase reporter qHTS assay (AID 1671198); further: nearly all actives have a fitted effect of over 50% in size; further: potency means the concentration at half of the fitted maximal effect
Summary of the method: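 CYP2C9 activity was measured with a P450-Glo proluciferin substrate. Enzyme–substrate mix was held with compound for 10 min at room temperature, then NADPH regeneration solution was added for 1 h at 37C. Luciferin product was read as luminescence.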

[10] = biological target: Cytochrome P450 1A2 (Homo sapiens) (UniProt P05177); test: Cytochrome P450 Family 1 Subfamily A Member 2 (CYP1A2) small molecule antagonists: luciferase reporter qHTS assay (AID 1671199); further: nearly all actives have a fitted effect of over 50% in size; further: potency means the concentration at half of the fitted maximal effect
Summary of the method: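 Steps: enzyme-substrate mix dispensed; test compounds and furafylline control pinned in; 10 min room temperature; NADPH regeneration solution added, 1 h; reaction stopped with luciferin detection reagent; luminescence read after 20 min.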

[11] = biological target: Cytochrome P450 3A4 (Homo sapiens) (UniProt P08684); test: Cytochrome P450 Family 3 Subfamily A Member 4 (CYP3A4) small molecule antagonists: luciferase reporter qHTS assay (AID 1671201); further: nearly all actives have a fitted effect of over 50% in size; further: potency means the concentration at half of the fitted maximal effect
Summary of the method: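 CYP3A4 activity was followed with a P450-Glo proluciferin substrate. Test compounds in DMSO were preincubated 10 min; NADPH regeneration then ran 1 h, and light output was read 20 min after detection reagent.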

[12] = biological target: Nuclear receptor subfamily 1 group I member 2 (Rattus norvegicus) (UniProt Q9R1A7); test: Rat pregnane X receptor (rPXR) activation by small molecules, qHTS assay (AID 1346983); settings: rPXR luciferase reporter cells, One-Glo luminescence, 24 h; max activation: active compounds read high; further: nearly all actives have a fitted effect of over 20% in size; further: potency means the concentration at half of the fitted maximal effect
Summary of the method: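 Cell-based rPXR luciferase reporter assay, 2,000 cells per well, rested 5hr at 37 C before compound addition in DMSO, then 24 hr at 37 C. One-Glo reagent was added and luminescence read after 30 min at room temperature.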

[13] = biological target: Nuclear receptor subfamily 1 group I member 2 (Homo sapiens) (UniProt O75469); test: Human pregnane X receptor (PXR) activation by small molecules, qHTS assay (AID 1346985); further: nearly all actives have a fitted effect of over 40% in size; further: potency means the concentration at half of the fitted maximal effect
Summary of the method: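 DPX-2 cells (HepG2 co-transfected with a PXR response element and a CYP3A4-promoter luciferase construct) were seeded at 2,000 per well, rested 5 hr at 37C, then exposed to DMSO-dissolved compounds for 24 hr. Activation was read as luciferase luminescence.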

[14] = biological target: Voltage-gated inwardly rectifying potassium channel KCNH2 (Homo sapiens) (UniProt Q12809); test: Human Ether-a-go-go-Related Gene (hERG) channel small molecule antagonists: fluorescence cell-based qHTS assay (AID 1671200); further: nearly all actives have a fitted effect of over 50% in size; further: potency means the concentration at half of the fitted maximal effect
Summary of the method: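 In this thallium-flux screen, overnight-cultured U2OS cells bearing the channel are dye-loaded in darkness for an hour, rested 10 min at room temperature, and then monitored kinetically at 480/540 nm for two minutes post-stimulus.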

[15] = biological target: Nuclear receptor subfamily 1 group I member 2 (Homo sapiens) (UniProt O75469); test: CYP3A4 induction through human pregnane X receptor (PXR) by small molecules, qHTS assay (AID 1346984); further: nearly all actives have a fitted effect of over 40% in size; further: potency means the concentration at half of the fitted maximal effect
Summary of the method: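 Induction measured in HepG2-based DPX-2 cells co-expressing human PXR and a CYP3A4 promoter-driven luciferase. After a 24-hour compound exposure, cells received CYP3A4 luciferin substrate at 3uM final for 3 hours, and light output was then recorded.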
On the % scale 0 is the no-effect control and ±100 the full control effect.

Cytochrome P450 1A2 (Homo sapiens), sequence (P05177 whole entry, looked up): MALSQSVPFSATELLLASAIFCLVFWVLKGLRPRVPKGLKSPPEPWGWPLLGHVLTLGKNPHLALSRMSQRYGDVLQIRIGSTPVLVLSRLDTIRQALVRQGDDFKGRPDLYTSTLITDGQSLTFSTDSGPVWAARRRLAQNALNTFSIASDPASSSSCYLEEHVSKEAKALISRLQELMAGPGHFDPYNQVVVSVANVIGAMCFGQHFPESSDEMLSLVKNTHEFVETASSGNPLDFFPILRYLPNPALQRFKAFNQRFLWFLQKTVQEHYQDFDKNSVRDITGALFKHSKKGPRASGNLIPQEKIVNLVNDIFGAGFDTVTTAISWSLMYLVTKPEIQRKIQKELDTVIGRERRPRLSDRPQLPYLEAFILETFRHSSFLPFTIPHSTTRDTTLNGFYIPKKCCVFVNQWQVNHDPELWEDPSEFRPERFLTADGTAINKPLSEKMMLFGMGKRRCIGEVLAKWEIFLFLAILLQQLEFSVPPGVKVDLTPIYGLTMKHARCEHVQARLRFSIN
Nuclear receptor subfamily 1 group I member 2 (Homo sapiens), sequence (O75469 whole entry, looked up): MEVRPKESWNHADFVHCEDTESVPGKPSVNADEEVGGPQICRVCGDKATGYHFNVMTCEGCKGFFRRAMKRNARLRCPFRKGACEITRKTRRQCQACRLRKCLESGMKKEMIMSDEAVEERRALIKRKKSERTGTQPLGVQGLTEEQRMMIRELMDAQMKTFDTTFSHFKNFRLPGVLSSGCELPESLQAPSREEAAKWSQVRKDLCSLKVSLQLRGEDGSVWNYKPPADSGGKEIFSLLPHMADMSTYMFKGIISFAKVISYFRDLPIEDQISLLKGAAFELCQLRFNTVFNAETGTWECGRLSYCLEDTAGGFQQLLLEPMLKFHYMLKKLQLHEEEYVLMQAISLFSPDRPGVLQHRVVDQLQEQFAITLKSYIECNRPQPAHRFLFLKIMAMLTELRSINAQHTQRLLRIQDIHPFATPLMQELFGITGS
Cytochrome P450 2C19 (Homo sapiens), sequence (P33261 whole entry, looked up): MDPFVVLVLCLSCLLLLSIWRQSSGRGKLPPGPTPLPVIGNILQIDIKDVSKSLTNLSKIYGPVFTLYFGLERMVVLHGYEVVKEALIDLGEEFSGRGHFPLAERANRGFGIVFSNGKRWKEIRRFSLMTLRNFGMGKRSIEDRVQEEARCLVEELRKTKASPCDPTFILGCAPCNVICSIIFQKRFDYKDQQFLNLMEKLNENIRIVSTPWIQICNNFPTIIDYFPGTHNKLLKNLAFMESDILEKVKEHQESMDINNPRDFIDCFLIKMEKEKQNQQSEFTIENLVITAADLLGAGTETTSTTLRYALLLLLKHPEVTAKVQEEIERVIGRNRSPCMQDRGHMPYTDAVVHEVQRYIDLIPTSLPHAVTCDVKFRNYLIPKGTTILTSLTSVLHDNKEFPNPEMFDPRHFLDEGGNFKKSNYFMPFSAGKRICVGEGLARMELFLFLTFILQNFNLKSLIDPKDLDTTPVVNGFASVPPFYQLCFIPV
Voltage-gated inwardly rectifying potassium channel KCNH2 (Homo sapiens), sequence (Q12809 whole entry, looked up): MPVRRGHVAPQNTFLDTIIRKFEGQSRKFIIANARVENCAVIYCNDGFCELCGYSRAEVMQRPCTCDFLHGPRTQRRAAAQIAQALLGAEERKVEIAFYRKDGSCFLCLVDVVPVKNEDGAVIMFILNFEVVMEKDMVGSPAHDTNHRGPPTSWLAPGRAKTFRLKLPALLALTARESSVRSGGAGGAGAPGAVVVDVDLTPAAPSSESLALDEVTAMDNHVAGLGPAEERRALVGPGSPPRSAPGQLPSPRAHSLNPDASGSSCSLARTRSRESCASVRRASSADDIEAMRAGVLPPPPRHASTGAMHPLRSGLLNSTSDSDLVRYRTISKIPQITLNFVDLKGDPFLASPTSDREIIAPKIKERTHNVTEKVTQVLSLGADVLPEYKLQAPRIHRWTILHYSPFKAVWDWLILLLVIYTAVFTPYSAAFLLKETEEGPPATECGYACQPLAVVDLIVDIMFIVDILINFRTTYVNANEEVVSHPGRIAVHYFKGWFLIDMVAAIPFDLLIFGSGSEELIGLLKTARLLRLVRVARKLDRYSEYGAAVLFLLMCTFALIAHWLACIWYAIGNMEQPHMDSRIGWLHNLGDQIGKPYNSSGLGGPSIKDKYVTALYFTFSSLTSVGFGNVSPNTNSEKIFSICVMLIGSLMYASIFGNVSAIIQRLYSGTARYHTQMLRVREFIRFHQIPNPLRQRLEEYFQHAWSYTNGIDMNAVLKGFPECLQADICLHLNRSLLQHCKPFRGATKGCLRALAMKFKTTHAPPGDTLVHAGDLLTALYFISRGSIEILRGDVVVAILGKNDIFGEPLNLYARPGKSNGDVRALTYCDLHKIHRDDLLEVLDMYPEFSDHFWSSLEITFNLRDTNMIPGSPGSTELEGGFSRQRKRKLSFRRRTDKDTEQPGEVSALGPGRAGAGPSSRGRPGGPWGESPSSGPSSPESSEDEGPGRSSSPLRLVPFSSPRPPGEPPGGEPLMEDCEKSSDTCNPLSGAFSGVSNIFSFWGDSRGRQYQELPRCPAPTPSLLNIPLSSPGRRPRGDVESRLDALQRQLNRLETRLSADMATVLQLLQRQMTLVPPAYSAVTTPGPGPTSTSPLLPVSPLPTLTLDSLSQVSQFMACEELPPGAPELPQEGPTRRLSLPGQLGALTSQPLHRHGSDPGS
Nuclear receptor subfamily 1 group I member 2 (Rattus norvegicus), sequence (Q9R1A7 whole entry, looked up): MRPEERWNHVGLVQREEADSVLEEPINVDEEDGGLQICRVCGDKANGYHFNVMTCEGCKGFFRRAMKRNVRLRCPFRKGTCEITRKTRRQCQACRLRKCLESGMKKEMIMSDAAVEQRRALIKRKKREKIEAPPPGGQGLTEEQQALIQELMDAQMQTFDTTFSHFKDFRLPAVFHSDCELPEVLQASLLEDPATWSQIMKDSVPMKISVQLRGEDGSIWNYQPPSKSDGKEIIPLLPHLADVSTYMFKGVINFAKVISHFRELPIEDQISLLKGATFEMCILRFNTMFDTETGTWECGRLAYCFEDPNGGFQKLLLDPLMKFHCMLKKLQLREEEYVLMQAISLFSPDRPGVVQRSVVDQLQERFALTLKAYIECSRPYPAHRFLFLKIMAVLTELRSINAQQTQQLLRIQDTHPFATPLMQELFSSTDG
Cytochrome P450 2C9 (Homo sapiens), sequence (P11712 whole entry, looked up): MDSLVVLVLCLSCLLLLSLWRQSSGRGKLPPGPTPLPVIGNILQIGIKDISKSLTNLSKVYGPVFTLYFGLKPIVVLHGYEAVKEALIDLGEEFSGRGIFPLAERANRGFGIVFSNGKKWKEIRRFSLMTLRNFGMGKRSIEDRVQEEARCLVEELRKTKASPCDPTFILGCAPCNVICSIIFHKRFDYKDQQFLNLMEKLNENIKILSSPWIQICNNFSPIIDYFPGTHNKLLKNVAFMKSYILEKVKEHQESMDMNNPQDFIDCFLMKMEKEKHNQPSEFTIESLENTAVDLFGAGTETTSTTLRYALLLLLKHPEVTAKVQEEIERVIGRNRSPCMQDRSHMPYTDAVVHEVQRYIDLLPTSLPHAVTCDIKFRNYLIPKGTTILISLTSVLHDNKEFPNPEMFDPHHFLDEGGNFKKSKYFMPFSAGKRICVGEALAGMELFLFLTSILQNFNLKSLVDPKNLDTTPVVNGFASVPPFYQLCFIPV
Cytochrome P450 2D6 (Homo sapiens), sequence (P10635 whole entry, looked up): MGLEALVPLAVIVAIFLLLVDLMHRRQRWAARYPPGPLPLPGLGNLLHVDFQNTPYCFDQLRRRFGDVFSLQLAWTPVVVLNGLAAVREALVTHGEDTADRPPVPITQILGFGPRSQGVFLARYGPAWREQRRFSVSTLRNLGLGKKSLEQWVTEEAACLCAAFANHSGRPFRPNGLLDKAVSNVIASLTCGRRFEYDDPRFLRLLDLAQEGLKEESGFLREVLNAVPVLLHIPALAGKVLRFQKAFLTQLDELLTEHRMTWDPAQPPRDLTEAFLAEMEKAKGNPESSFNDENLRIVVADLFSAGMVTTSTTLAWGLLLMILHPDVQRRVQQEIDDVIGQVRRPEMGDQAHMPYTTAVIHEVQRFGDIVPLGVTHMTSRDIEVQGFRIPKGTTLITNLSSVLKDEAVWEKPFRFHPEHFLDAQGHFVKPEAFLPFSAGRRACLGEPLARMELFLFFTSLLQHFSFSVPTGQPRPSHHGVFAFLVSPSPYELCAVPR
Cytochrome P450 3A4 (Homo sapiens), sequence (P08684 whole entry, looked up): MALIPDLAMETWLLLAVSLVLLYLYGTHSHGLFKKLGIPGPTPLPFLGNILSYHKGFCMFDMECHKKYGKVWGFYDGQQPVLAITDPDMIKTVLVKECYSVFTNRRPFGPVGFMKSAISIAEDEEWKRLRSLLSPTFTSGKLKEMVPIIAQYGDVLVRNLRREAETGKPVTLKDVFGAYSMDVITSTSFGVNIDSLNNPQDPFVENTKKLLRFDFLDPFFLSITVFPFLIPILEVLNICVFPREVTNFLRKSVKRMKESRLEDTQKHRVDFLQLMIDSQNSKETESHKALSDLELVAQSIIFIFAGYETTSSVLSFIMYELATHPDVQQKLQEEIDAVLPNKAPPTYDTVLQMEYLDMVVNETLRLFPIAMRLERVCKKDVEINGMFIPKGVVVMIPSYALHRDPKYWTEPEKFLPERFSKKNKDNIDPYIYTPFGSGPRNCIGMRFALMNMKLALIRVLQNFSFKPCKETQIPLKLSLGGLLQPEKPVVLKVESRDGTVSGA

CC(C)OC(C)C
inactive: Potency [1] | Potency [2] | Potency [3] | outcome [4] | Potency [5] | Potency [6] | Potency [7] | Potency [8] | Potency [9] | Potency [10] | Potency [11]

CC1(C)O[C@@H]2C[C@H]3[C@@H]4CCC5=CC(=O)CC[C@]5(C)[C@@]4(F)[C@@H](O)C[C@]3(C)[C@]2(C(=O)CCl)O1
inactive: Potency [1] | Potency [2] | Potency [3] | outcome [4] | Potency [10] | Potency [14]
active: Potency [6] 9.44 µM | Potency [12] 1 µM | Potency [13] 5.01 µM | Potency [8] 34.7 µM | Potency [9] 15.5 µM

O=C1CCCc2ccccc21
inactive: Potency [1] | Potency [2] | Potency [3] | outcome [4] | Potency [5] | Potency [8] | Potency [9] | Potency [14] | Potency [11]
active: Potency [6] 39 µM | Potency [10] 36 µM

N#CSCC(=O)O
inactive: Potency [1] | Potency [2] | Potency [3] | outcome [4] | Potency [5] | Potency [6] | Potency [7] | Potency [8] | Potency [10] | Potency [14] | Potency [11]

CCCCCCOc1ccc(N)cc1
inactive: Potency [1] | Potency [2] | outcome [4] | Potency [5] | Potency [14]
active: Potency [6] 48.6 µM | Potency [7] 35.6 µM | Potency [8] 2 µM | Potency [10] 3.99 µM | Potency [11] 35.6 µM

CCOc1ccccc1N
active: Potency [7] 3.53 µM | Potency [8] 22.3 µM | Potency [9] 31.5 µM | Potency [10] 19.9 µM | Potency [14] 21.7 µM | Potency [11] 15.8 µM
inactive: Potency [1] | Potency [2] | Potency [3] | outcome [4] | Potency [5] | Potency [6]

Cc1c[nH]c(=S)[nH]c1=O
inactive: Potency [1] | Potency [2] | Potency [3] | outcome [4] | Potency [5] | Potency [6] | Potency [14] | Potency [11]
active: Potency [8] 79.9 µM | Potency [10] 63.5 µM

CCCCCCCOC(=O)CCC
active: Potency [7] 20 µM | Potency [8] 79.6 µM
inactive: Potency [1] | Potency [2] | Potency [3] | outcome [4] | Potency [5] | Potency [6] | Potency [11]

Cc1ccsc1C(=CCCN1CCC[C@@H](C(=O)O)C1)c1sccc1C
inactive: Potency [1] | Potency [2] | outcome [4] | Potency [5] | Potency [6] | max activation [12] 2.87% | Potency [15] | Potency [13] | Potency [7] | Potency [8] | Potency [9] | Potency [10] | Potency [14]

CC(C)CCCCCCc1ccc(OCCOCCO)cc1
active: Potency [6] 97.2 µM
inactive: Potency [1] | Potency [2] | Potency [3] | outcome [4] | Potency [5] | Potency [7] | Potency [8] | Potency [14] | Potency [11]

C1CSCCS1
inactive: Potency [2] | Potency [3] | outcome [4] | Potency [8] | Potency [9] | Potency [10] | Potency [14] | Potency [11]
active: Potency [6] 27.1 µM

CC(C)NCC(O)COc1ccc(CCOCC2CC2)cc1 (stereo unspecified)
inactive: Potency [1] | Potency [2] | Potency [3] | outcome [4] | Potency [5] | Potency [14]

CCCCCCn1c(=O)c2c(ncn2C)n(C)c1=O
inactive: Potency [1] | Potency [2] | Potency [3] | outcome [4] | Potency [5] | Potency [6] | Potency [7] | Potency [14] | Potency [11]
active: Potency [8] 30.9 µM | Potency [10] 15.5 µM

CCOC(=O)c1cc(=O)c2c(OCC(COc3cccc4oc(C(=O)OCC)cc(=O)c34)OC(=O)[C@@H](N)CCCCN)cccc2o1
inactive: Potency [1] | Potency [2] | Potency [3] | outcome [4] | Potency [5] | Potency [6] | Potency [7] | Potency [8] | Potency [14]

CCN(CC)CCOc1ccc(Cc2ccccc2)cc1
inactive: Potency [2] | Potency [3] | outcome [4] | Potency [5] | max activation [12] -17.9% | Potency [9] | Potency [10] | Potency [11]
active: Potency [6] 23.7 µM | Potency [15] 11.2 µM | Potency [13] 4.47 µM | Potency [7] 9.77 µM | Potency [8] 0.55 µM | Potency [14] 7.56 µM

CCN(CC)C(=O)N(CC)CC
inactive: Potency [1] | Potency [2] | Potency [3] | outcome [4] | Potency [5] | Potency [6] | Potency [7] | Potency [9] | Potency [14] | Potency [11]

ClC(Cl)Cl
inactive: Potency [1] | Potency [2] | outcome [4] | Potency [5] | max activation [12] 0.159%

CN(C)C(=O)NC1(c2ccccc2)CCN(CCC[C@]2(c3ccc(Cl)c(Cl)c3)CCCN(C(=O)c3ccccc3)C2)CC1
active: Potency [7] 3.79 µM | Potency [14] 2.08 µM
inactive: caspase activation [2] 1.95% [at 19 µM] | caspase-3/7 activation [4] -0.059% [at 19 µM] | activation [6] -0.297% [at 19 µM] | Potency [10]

O=CCCc1ccccc1
inactive: Potency [1] | Potency [2] | Potency [3] | outcome [4] | Potency [5] | Potency [14]
active: Potency [8] 25.2 µM | Potency [9] 35.6 µM
